Assay results from PubChem BioAssay (Tox21).
Inconclusive results are not listed. Active and inactive are the calls of the source. The call rests on the fitted dose curve; in most records, active means well fitted curve in the direction sought with a large enough effect in the repeat runs; inconclusive means weak or mixed curves; inactive means no such curve, though single readings can be large; an effect the other way counts as inactive or inconclusive.

Legend:
[1] = qHTS RealTime-Glo MT Cell Viability Assay in HepG2 cells - 24 hour (AID 1224867); further: nearly all actives have a fitted effect of over 50% in size
In short: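 HepG2 cells were seeded at 600 cells/well together with NanoLuc luciferase and a cell-permeant prosubstrate, preincubated 5 h at 37 C/5% CO2, then pin-dosed with compounds in DMSO. Nonlytic luminescence from viable cells was read at each time point.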

[2] = qHTS RealTime-Glo MT Cell Viability Assay in HEK293 cells - 32 hour (AID 1224868); further: top concentration of the series differs between compounds; nearly all actives have a fitted effect of over 50% in size
In short: (§1)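 HEK293 cells were seeded at 600 cells/well together with NanoLuc luciferase and cell-permeant prosubstrate, preincubated 5 h at 37 C/5% CO2, then given compound in DMSO by pintool. Luminescence from viable-cell prosubstrate reduction was read repeatedly over 40 h.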

[3] = A CellTox Green Cytotoxicity Assay to monitor cytotoxicity in HEK293 cells - 0 hour (AID 1224869); further: nearly all actives have a fitted effect of over 50% in size
In short: (§2)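 Each value comes from one timepoint of a single continuous run in which HEK293 cells with CellTox Green were exposed to compound for up to 40 h at 37 C, dye fluorescence rising with cell death.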

[4] = qHTS RealTime-Glo MT Cell Viability Assay in HepG2 cells - 40 hour (AID 1224870); further: nearly all actives have a fitted effect of over 50% in size
In short: (§3)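 HepG2 cells (600/well) mixed with RealTime-Glo MT reagent, settled 5 h at 37 C/5% CO2 before compound addition. Nonlytic NanoLuc luminescence from viable-cell prosubstrate reduction read repeatedly during 40 h treatment at 37 C.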

[5] = qHTS RealTime-Glo MT Cell Viability Assay in HEK293 cells - 16 hour (AID 1224872)
In short: as §1

[6] = qHTS RealTime-Glo MT Cell Viability Assay in HepG2 cells - 8 hour (AID 1224873); further: nearly all actives have a fitted effect of over 55% in size
In short: as §3

[7] = qHTS RealTime-Glo MT Cell Viability Assay in HEK293 cells - 40 hour (AID 1224874); details: RealTime-Glo luminescence; max response: active compounds read low; further: nearly all actives have a fitted effect of over 50% in size
In short: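 qHTS format; HEK293 cells with NanoLuc/prosubstrate reagent, 37 C/5% CO2 for 5 h pre-dosing; compounds 23 nL in DMSO; luminescence at each time point reflects viable cells.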

[8] = A CellTox Green Cytotoxicity Assay to monitor cytotoxicity in HEK293 cells - 24 hour (AID 1224875); further: series mostly up to about 77 µM; nearly all actives have a fitted effect of over 45% in size
In short: as §2

[9] = A CellTox Green Cytotoxicity Assay to monitor cytotoxicity in HEK293 cells - 40 hour (AID 1224871); further: nearly all actives have a fitted effect of over 45% in size
In short: as §2
On the % scale 0 is the no-effect control and ±100 the full control effect.

CCCCCCCC/C=C\CCCCCCCC(=O)OC[C@@H](O)[C@H]1OC[C@H](O)[C@H]1O
inactive: outcome [1] | Potency [2] | Potency [3] | outcome [4] | Potency [5] | outcome [6] | max response [7] 7.57% | Potency [8]

CO[Si](CCCCl)(OC)OC
inactive: outcome [1] | Potency [2] | Potency [3] | outcome [4] | Potency [9] | outcome [6] | max response [7] 28.4% | Potency [8]

CCN(Cc1cccc(S(=O)(=O)O)c1)c1ccccc1
inactive: outcome [1] | Potency [2] | Potency [3] | outcome [4] | Potency [5] | outcome [6]

CC(=O)c1ccc(OCC(=O)N2CCCCC2)cc1
inactive: outcome [1] | Potency [2] | Potency [3] | outcome [4] | Potency [9] | Potency [5] | outcome [6] | Potency [8]

CCCCC(=O)N(C)C
inactive: outcome [1] | Potency [2] | Potency [3] | outcome [4] | Potency [5] | outcome [6] | max response [7] 1.13% | Potency [8]

CNC(=O)C(c1ccccc1)c1ccccc1
inactive: outcome [1] | Potency [2] | Potency [3] | outcome [4] | Potency [9] | Potency [5] | outcome [6] | Potency [8]

COC(=O)CCC(=O)O
inactive: outcome [1] | Potency [2] | outcome [4] | Potency [9] | Potency [5] | outcome [6] | max response [7] 8.17% | Potency [8]

Nc1ccc(S(=O)(=O)Nc2ccccn2)cc1
inactive: outcome [1] | Potency [2] | Potency [3] | outcome [4] | outcome [6] | Potency [8]

CCOC(=O)C(C)(C)C
inactive: outcome [1] | Potency [2] | Potency [3] | outcome [4] | Potency [5] | outcome [6] | max response [7] -0.816% | Potency [8]

OCCCCCCCl
inactive: outcome [1] | Potency [2] | outcome [4] | Potency [9] | outcome [6] | max response [7] -5.21% | Potency [8]

COC(/C=C(\C)CCC=C(C)C)OC
inactive: outcome [1] | Potency [2] | outcome [4] | Potency [5] | outcome [6] | max response [7] 4.55%

O=C(O)CCNC(=O)c1ccccc1
inactive: outcome [1] | Potency [2] | outcome [4] | Potency [9] | Potency [5] | outcome [6] | Potency [8]

CO/N=C(/C(=O)N[C@@H]1C(=O)N2C(C(=O)O)=C(Cn3nnc(C)n3)CS[C@H]12)c1csc(N)n1
inactive: outcome [1] | Potency [2] | outcome [4] | Potency [9] | Potency [5] | outcome [6] | max response [7] 1.17% | Potency [8]

COc1cc2c3cc1Oc1cc(ccc1O)C[C@@H]1c4c(cc(OC)c(O)c4Oc4ccc(cc4)C[C@@H]3N(C)CC2)CC[N+]1(C)C
inactive: outcome [1] | Potency [2] | Potency [3] | outcome [4] | Potency [5] | outcome [6] | max response [7] 3.06% | Potency [8]

O=C1OC(=O)c2cc(Oc3ccc4c(c3)C(=O)OC4=O)ccc21
inactive: outcome [1] | Potency [2] | outcome [4] | Potency [9] | Potency [5] | outcome [6] | max response [7] 3.57% | Potency [8]

Cc1nc([N+](=O)[O-])cn1-c1ccc([N+](=O)[O-])cc1
inactive: outcome [1] | Potency [2] | outcome [4] | Potency [9] | Potency [5] | outcome [6] | max response [7] 4.25%

CCNC(=O)/C=C/c1cccc(Br)c1
inactive: outcome [1] | Potency [2] | Potency [3] | outcome [4] | Potency [5] | outcome [6] | Potency [8]

C1=C\CC/C=C\CC/1
inactive: outcome [1] | Potency [2] | outcome [4] | Potency [9] | Potency [5] | outcome [6] | max response [7] 16.6% | Potency [8]

COc1cc(C=O)ccc1OC(=O)C(C)C
inactive: outcome [1] | Potency [2] | Potency [3] | outcome [4] | outcome [6] | Potency [8]

Cc1ccccc1C(=O)N1CC/C(=N\OS(=O)(=O)O)c2ccc(Cl)cc21
inactive: outcome [1] | Potency [2] | outcome [4] | Potency [9] | outcome [6] | max response [7] -2.43% | Potency [8]

NC(=O)C1(N2CCCCC2)CCN(CCCC(=O)c2ccc(F)cc2)CC1
inactive: outcome [1] | Potency [2] | outcome [4] | Potency [5] | outcome [6] | max response [7] -22.3%

CC(Cl)COP(=O)(OCC(C)Cl)OCC(C)Cl (stereo unspecified)
inactive: outcome [1] | Potency [2] | outcome [4] | Potency [9] | Potency [5] | outcome [6] | max response [7] -0.188% | Potency [8]

CCCO
inactive: outcome [1] | Potency [2] | outcome [4] | Potency [9] | Potency [5] | outcome [6] | max response [7] 1.64% | Potency [8]

CCCCC[Si](OCC)(OCC)OCC
inactive: outcome [1] | Potency [2] | Potency [3] | outcome [4] | Potency [5] | outcome [6] | max response [7] -19.8% | Potency [8]

Cc1nc2ccccc2c(=O)o1
inactive: outcome [1] | Potency [2] | Potency [3] | outcome [4] | outcome [6] | max response [7] 5.55% | Potency [8]

Nc1ccc(S(=O)(=O)NC(=O)c2ccccc2)cc1
inactive: outcome [1] | Potency [2] | Potency [3] | outcome [4] | outcome [6] | max response [7] 2.96% | Potency [8]
